Source: PubChem
FUS yeast rescue = qHTS for Suppressors of FUS Proteinopathy: Primary screen using FUS-linked yeast assay; S. cerevisiae FUS-expressing, growth rescue, OD600, 24 h; 390,000 compounds, 0.24% hits; Potency, µM (series often up to 76.6 µM), hits mostly activators;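 note: plate controls were DMSO vehicle for no effect and reference control for full effect; nearly all actives have a fitted effect of over 55% in size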
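Compound concentration series was pinned onto galactose-induced FUS-expressing yeast seeded at OD 0.005. Plates sat 24hr at 30C; absorbance at 600 nm gave growth. DMSO served as background control.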
TDP-43 yeast inh = qHTS of TDP-43 Inhibitors. TDP-43 expressing yeast growth rescue, BacTiter-Glo, 24 h. AID 652104, 2013. Potency, µM (top dose mostly 46.1 µM), for inactives: at the top dose growth rescue (activation), most hits filed as activators. 410,000 compounds, 1.8% hits; note: % of control where 0% means no effect; nearly all actives have a fitted effect of over 50% in size
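Luminescence from BacTiter-Glo reports growth of TDP-43-expressing yeast after 24 hr at 30 deg C with compound. Cells were raffinose-pregrown to mid-log, then seeded in galactose medium at OD600=0.02.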
Abeta yeast res = qHTS for compounds that reverse cellular toxicity of Amyloid beta (A-beta) peptide in yeast: Primary Screen; 410,000 compounds, 0.063% hits; yeast expressing A-beta42, growth rescue, OD600, 48 h; response scale: 0% DMSO, 100% iron-clioquinol control; Potency, µM (series often up to 46.1 µM), hits mostly activators; note: nearly all actives have a fitted effect of over 55% in size
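Yeast growth medium received pinned compounds, then yeast cells expressing toxic A-beta were added; plates incubated at 30 C for 48 hr. Growth read as absorbance at 600 nm, normalized to DMSO and equimolar FeCl3 plus clioquinol controls.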
aSyn yeast inh = qHTS of alpha-syn Inhibitors. 370,000 compounds, 0.14% hits. Yeast expressing alpha-synuclein, growth rescue, BacTiter-Glo, 24 h. Potency, µM (series often up to 46.1 µM), without a hit: top-dose growth rescue (activation), hits mostly activators. AID 652106, 2013; note: % of control where 0% means no effect; nearly all actives have a fitted effect of over 65% in size
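Rescue of yeast growth: cells expressing toxic alpha-synuclein, induced in galactose at OD600 0.02, incubated with compound 24 h at 30 C. ATP luminescence quantified growth; inhibitors of toxicity appear as activators.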
The depositor's hits bear a star; i = inactive; ? = inconclusive; · = no result given; [ ] = another dose, or the depositor's remark. This is a sample that favours compounds with a hit; in the whole collection about 2.1% have one here. Calls come from the whole dose curve; as a rule, active = well fitted curve in the direction sought with a large enough effect; inconclusive = small, poorly fitted or top-dose-only effect, or another doubt; inactive = no such curve, though single readings can be large; an effect the other way counts as inactive or inconclusive. Potency is the fitted concentration of half-maximal effect.

SMILES	FUS yeast rescue	TDP-43 yeast inh	Abeta yeast res	aSyn yeast inh
CCOC(=O)Cc1csc(NC(=O)c2ccc(Br)cc2)n1	i	12.6µM*	i	-8.8%
COc1ccc(CC(=O)Nc2ccc(F)c(S(=O)(=O)N3CCOCC3)c2)cc1	i	4.5%	i	-0.2%
COC(=O)N/N=C/c1ccc(-c2ccccc2Cl)o1	i	20µM*	i	4.6%
CCOC(=O)c1ccc(NC(=O)CC2C(=O)N(c3ccc(C)cc3)C(=O)N2C2CCCC2)cc1 (centres undefined)	i	-11.1%	i	·
O=C(c1cc2ccc3cccnc3c2[nH]1)N1CCN(c2cccc(Cl)c2)CC1	?	12.6µM*	i	·
Cc1ccc(N2C(=O)C(CC(=O)Nc3cccc(F)c3)N(CCc3ccccc3F)C2=O)cc1 (centres undefined)	?	20.2%	i	·
Cc1ccc(OCCn2cc(C(=O)c3ccco3)c3ccccc32)cc1C	i	11.6%	i	·
Cc1ccc(N2CC(NC(=O)c3ccc(S(=O)(=O)N(C)C)cc3)CC2=O)cc1C (centres undefined)	i	21.2%	i	·
O=C(Nc1ccc2snnc2c1)Nc1cccc2ccccc12	i	-3.8%	i	-0.3%
O=C(O)C1C2C=CC(C2)C1C(=O)NCc1ccc(Cl)c(Cl)c1 (centres undefined)	i	20µM*	i	0.5%
Cc1oc(-c2cccc(Cl)c2)nc1CSCC(=O)NCc1ccccc1Cl	i	22.4µM*	i	·
Cc1ccc(-c2nc3cc(N)ccc3o2)cc1	i	0.0%	i	-2.4%
COc1ccc(S(=O)(=O)N2CCN(Cc3nc4ccc(C)cc4o3)CC2)cc1	i	17.8µM*	i	·
C=CC[C@@H]1NN2C(=O)[C@@H](CCCC)[C@@H]3c4ccccc4C=NN3[C@@H]2c2ccccc21	i	·	·	·
CC1CCCN(S(=O)(=O)c2ccc(C(=O)Nc3nnc(-c4ccco4)o3)cc2)C1 (centres undefined)	i	27.0%	i	3.5%
COc1ccc2nc(NC(=O)C(NS(=O)(=O)c3cccs3)C(C)C)sc2c1 (centres undefined)	i	-12.2%	i	1.9%
CC1Cc2ccccc2N1C(=S)NC(=O)C1(C)CC1(Cl)Cl (centres undefined)	i	?	12.6µM*	-5.7%
Cc1nc2c(OCCC3CCCCC3)cccn2c1N(C)C(=O)CCC1CCCC1	i	35.5µM*	i	-50.3%
Cc1ccccc1S(=O)Cc1ccc(C(=O)N2CCN(c3cccc(C)c3C)CC2)o1 (centres undefined)	i	35.5µM*	i	·
COc1ccc(NC(=O)CCCC(=O)c2ccccc2)cc1OC	i	-2.5%	i	-1.9%
CCOc1ccc(-c2cn(-c3ccc(OC)cc3)c(SC)n2)cc1	i	12.6µM*	i	7.3%
COc1cccc(CNS(=O)(=O)/C=C/c2ccc3c(c2)OCO3)c1	i	15.8µM*	i	1.5%
O=C(NCCc1ccc(Cl)cc1)c1cnc2sc(N3CCCC3)nn2c1=O	i	?	i	·
COc1cc(OC)c(NC2(c3ccccc3)C(=O)c3ccccc3C2=O)cc1Cl	i	?	i	0.6%
Cc1nc(Sc2nnnn2-c2ccccc2)c(C#N)c(C)c1C	i	17.8µM*	i	0.1%
SMILES	FUS yeast rescue	TDP-43 yeast inh	Abeta yeast res	aSyn yeast inh
O=C(C1=NN[C@@H]2C(=O)N(Cc3ccccc3)C(=O)[C@H]12)c1ccc([N+](=O)[O-])cc1	i	-15.2%	i	-1.4%
CC(C)(C)C(=O)Nc1ccc(C(=O)CN2C(=O)NC3(CCOc4ccccc43)C2=O)cc1 (centres undefined)	i	11.2%	i	7.1%
C=CCn1c(C)cc(C(=O)CSc2nnc(Cc3ccccc3)o2)c1C	i	2.51µM*	?	2.5%
COc1cccc(NC(=O)CSC2=Nc3ccccc3N=C(c3ccc(F)cc3)C2)c1	i	22.3%	i	·
C=CCN(CC=C)C(=S)NC(=O)c1ccc(C)c(Br)c1	·	?	i	14.1µM*
Cc1cccc(N2CCN(C(=O)c3ccc4[nH]c(C)c(C)c4c3)CC2)c1C	i	10.4%	i	11.5%
O=C(NCc1ccco1)c1noc2c1CCCC2	i	-9.2%	i	0.4%
COc1ccc(-c2csc(C(NC(C)=O)c3cccc(F)c3)n2)cn1 (centres undefined)	i	7.7%	i	1.7%
COc1ccc2c(c1C(=O)/C=C/c1ccccc1)OC(C)(C)C=C2	i	·	·	·
O=C(CC(=O)c1ccncc1)c1ccccc1	·	?	i	20µM*
COc1cc(OC)c(C(=O)O/N=C(\N)c2cccc(C)c2)cc1OC	i	?	i	-54.3%
O=C(Cn1nc(Cl)nc1Cl)c1ccc(F)cc1	i	24.0%	i	1.6%
CCOc1ccc(OCCC(=O)OCC(=O)Nc2ccc(N3CCOCC3)cc2)cc1	i	0.0%	i	5.0%
CCOC(=O)c1c(NC(=S)Nc2cccnc2)sc(C)c1C	i	12.6µM*	i	6.1%
Cc1ccc(-n2cc(C(=O)c3cc(Cl)ccc3O)cc(C#N)c2=O)cc1	·	14.1µM*	i	0.4%
CC(=O)Nc1ccc(CN2C(=O)C(Cc3ccccc3)ON=C2c2ncccc2C)cc1 (centres undefined)	i	19.6%	i	-0.1%
O=C(NCCc1nc2ccccc2n1CCOc1ccc2cccnc2c1)C1CCCCC1	i	·	·	·
O=C1c2ccsc2SCCN1Cc1ccc(Cl)cc1	i	22.4µM*	i	16.6%
COC(=O)[C@]12C[C@H](CC(=O)NCc3ccc(C)o3)C(=O)N(Cc3ccccc3)C1=C[C@H](COCc1ccccc1)O[C@@H]2C	35.5µM*	·	·	·
Cc1occc1C(=O)n1nnc2ccccc21	i	15.8µM*	i	11.0%
OC(c1ccc(F)c(F)c1)c1nc(-c2ccoc2)cs1 (centres undefined)	i	4.1%	i	3.7%
COC(=O)[C@]1(Cc2ccccc2)N[C@H](c2ccc(-c3cccc(Cl)c3)c(OC)c2)[C@@H]2C(=O)N(C)C(=O)[C@@H]21	14.1µM*	15.4%	i	3.2%
COc1ccc(S(=O)(=O)Nc2cccc3c2O[C@H](CN(C)S(=O)(=O)c2ccc(Cl)cc2)[C@H](C)CN([C@H](C)CO)C3=O)cc1	10µM*	0.0%	i	-7.2%
CCNC(=O)C1CCCN(C(=O)c2ccc(C(=O)OC)cc2)CC1 (centres undefined)	i	5.8%	i	-4.3%
Nc1ccc2c(c1)-c1ccccc1S(=O)(=O)N2	28.2µM*	-15.1%	i	-6.9%
Cc1cccc(NC(=S)N2CCCCC2)c1	·	-12.7%	?	-4.7%
CC(C)OCCCN1C(=O)c2[nH]nc(-c3ccccc3O)c2C1c1ccccc1F (centres undefined)	i	0.0%	i	·
COCCn1c(SCc2cccc([N+](=O)[O-])c2)nc2ccccc2c1=O	i	17.8µM*	i	2.2%
CC(OC(=O)c1ccc(NS(=O)(=O)c2cccs2)cc1)C(=O)N(C)C1CCCCC1 (centres undefined)	31.6µM*	-5.8%	i	-3.0%
Cc1nc(-c2ccccc2Cl)sc1C(=O)/C=C/N(C)C	i	31.6µM*	i	-64.5%
